Bioassay records from PubChem BioAssay.
NPR2 activator: GC-B (human) receptor activation. AID 1920062. actives 0.11% (n = 370,000). HEK293-GC-B cells, CNP EC30, cGMP TR-FRET; 0% at EC30 CNP, 100% saturating CNP. activation, % at 10 µM. P20594;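 active means activation at 10 µM reaching about 35% in either raw or pattern-adjusted values, limit read from the data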
Efflux pump mplx: blocks antifungal efflux pumps in multiplex yeast assay. actives 0.44% (n = 330,000). inhibition, % at 10 µM. AID 485275. S. cerevisiae Candida pump triplex, Nile Red efflux;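 active means plate passing quality check with inhibition over a set limit, or well fluorescence over plate mean plus 4 SD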;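 further: Nile Red retained in pooled yeast measured as flow cytometry median fluorescence; 0% = buffer negative control and 100% = Enniatin B positive control; higher means more Nile Red kept so more efflux inhibition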
HSV replic up: increases HSV replication in cells; maximum fold increase; actives 0.005% (n = 220,000); HSV replication augmentation in cells, fold increase; in the data active means maximum fold increase above about 1.5; inconclusive means no clear call, values can overlap the other calls; tested in PC3 cells
H9c2 TAG inh: reduces triacylglycerol accumulation in H9c2 cells. actives 0.66% (n = 230,000). inhibition, % at 12.5 µM. Nile Red lipid (TAG) fluorescence; cells loaded with 200 µM oleic acid. AID 651582;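 active means pattern-corrected inhibition of lipid staining of at least 50% with the nuclear-stain viability signal not falling by more than 50%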;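 further: 0% = DMSO wells and 100% = triacsin C control wells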
Bfl-1 A1 inh: inhibitors of the anti-apoptotic protein A1, read as caspase activation; MEF A1-2A-BIM cells, Caspase-Glo 3/7 luminescence, 3 h; percent of clofoctol response, vehicle zero; caspase activation, % (no concentration beside the values); actives 0.066% (n = 330,000);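 active means over half of replicate activation scores above 10%, or exactly half above 10 with the replicate mean above 10; inconclusive means replicate mean below 10 yet half the replicates above 10; inactive means over half of replicates below 10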
GC-A act: GC-A (human) enzyme activation | P16066 | actives 0.14% (n = 370,000) | HEK293 GC-A cells, cGMP TR-FRET, EC30 ANP; 0% at EC30 ANP, 100% saturating ANP | activation, % at 10 µM | AID 1671463; in the data active means activation above about 40%
Yeast cmpd fluor: compound fluorescence in yeast efflux pump counter-screen; shares compounds with Efflux pump mplx; S. cerevisiae AD/pABC3, flow cytometry; fluorescence ratio to DMSO, % at 10 µM; actives 4% (n = 1,700); AID 588517;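 active means fluorescence ratio to DMSO above its plate's cutoff, the plate mean ratio plus 5 SD, cut at about 210% in these data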;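 further: unstained yeast with no Nile Red so the signal is compound autofluorescence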
CaMdr1 efflux inh: inhibitors of Candida albicans Mdr1 efflux pump; shares compounds with Efflux pump mplx; S. cerevisiae AD/CaMDR1, Nile Red efflux, flow cytometry; inhibition, % at 10 µM; actives 1% (n = 1,700); in the data active means inhibition above about 26%;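 further: 0% = DMSO vehicle and 100% = reference inhibitor; higher means more Nile Red retained so more efflux inhibition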
CaCdr2 efflux inh: inhibitors of Candida albicans Cdr2 efflux pump; actives 4% (n = 1,700); S. cerevisiae AD/CaCDR2, Nile Red retention, flow cytometry; shares compounds with Efflux pump mplx; Nile Red retention ratio vs DMSO, % at 10 µM; in the data active means Nile Red retention ratio vs DMSO above about 190%;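 further: higher ratio means more blocking of Cdr2 efflux of the dye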
Cdr1 pump inh: inhibitors of Candida albicans Cdr1 efflux pump; S. cerevisiae AD/CaCDR1, Nile Red efflux, flow cytometry; shares compounds with Efflux pump mplx; actives 1% (n = 1,700); inhibition, % at 10 µM;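 active means inhibition above the screen-wide mean plus twice its standard deviation, cut at about 32% in these data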
The depositor's hits bear a star; i = inactive; ? = inconclusive; nt = no result shown. Most compounds without a hit are left out; they make up all but 1% or so of the library.

SMILES	NPR2 activator	Efflux pump mplx	HSV replic up	H9c2 TAG inh	Bfl-1 A1 inh	GC-A act	Yeast cmpd fluor	CaMdr1 efflux inh	CaCdr2 efflux inh	Cdr1 pump inh
CC(=O)N1CCN(c2ccc(S(=O)(=O)NCCN(C(C)C)C(C)C)cc2[N+](=O)[O-])CC1	0.7	0.2	i	11.2	0.4	-1.2	nt	nt	nt	nt
N#CC(C(=O)NCCc1ccccc1)c1nc2ccccc2nc1N1CCCCC1 (centres undefined)	1.6	0.0	i	-4.2	0.5	-3.7	nt	nt	nt	nt
O=C1/C(=C\c2ccc(O)cc2)SC(=S)N1/N=C/c1ccc(O)cc1	-4.7	0.2	?	-4.9	-3.6	-3.8	96.6	-0.3	106.3	0.0
C/C(=N\NC(=O)c1nnn(-c2nonc2N)c1COc1ccc(F)cc1)c1ccc(Cl)cc1	0.4	0.1	i	12.4	1.0	-5.4	99.0	-0.3	109.4	0.0
O=C(NCc1ccco1)C1CCCN(S(=O)(=O)c2ccc(F)cc2)C1 (centres undefined)	6.8	nt	nt	nt	nt	1.5	nt	nt	nt	nt
N#CCC[C@@H]1CC[C@]2(CCCN(C(=O)C3CCCC3)C2)O1	-1.3	nt	nt	nt	nt	0.5	nt	nt	nt	nt
COc1ccc(CNC(=O)/C=C/c2ccco2)cc1OC	-0.5	-0.1	i	-10.5	0.0	3.2	nt	nt	nt	nt
Cc1ccc(NC(=O)c2ccc([N+](=O)[O-])o2)c(C)c1	-6.5	-0.1	i	90.9	0.1	-1.9	nt	nt	nt	nt
N/C(=N\OC(=O)Cc1cccc2ccccc12)c1ccccn1	-3.2	1.2*	i	-7.9	-0.7	1.7	108.6	-0.3	109.4	-0.1
COc1ccccc1OCC(=O)Nc1nnc(C2CCCC2)s1	1.3	-0.1	nt	nt	0.3	-3.4	nt	nt	nt	nt
COc1cc(/C(C)=N\NC(N)=S)cc(OC)c1OC	2.8	-0.1	i	nt	-0.6	-3.3	nt	nt	nt	nt
CCOC(=O)C1=C(N)Oc2cc(O)ccc2C1c1cccc(Cl)c1 (centres undefined)	-4.5	-0.1	nt	11.4	-0.4	6.2	nt	nt	nt	nt
Cn1cccc1C(=O)N1CCN(S(=O)(=O)c2ccc(Br)s2)CC1	-10.0	nt	nt	nt	nt	-4.2	nt	nt	nt	nt
Cc1ccccc1CN1CCCCC(NC(=O)c2cccc(F)c2)C1=O (centres undefined)	2.4	nt	nt	nt	nt	1.0	nt	nt	nt	nt
COc1ccc(C(C(=O)NC(C)(C)C)N(CCC(C)C)C(=O)CCC(=O)Nc2cc(C)on2)cc1 (centres undefined)	-5.5	0.1	nt	nt	-0.4	-14.2	nt	nt	nt	nt
O=S(=O)(c1ccc2c(c1)OCCO2)N1CCN(Cc2ccc3c(c2)OCO3)CC1	0.1	0.2	i	0.3	-0.9	-0.5	nt	nt	nt	nt
C/C(=N\NC(=O)CCCNc1ccccc1)c1ccncc1	-5.5	1.1*	i	7.1	-0.4	-5.6	96.6	-0.1	106.3	-0.1
CC(C)n1c(N2CCN(CC(=O)NCc3cccs3)CC2)nc2ccccc21	4.7	1.5*	i	-42.3	-0.6	-3.0	104.7	-0.2	76.3	-0.3
CCOc1ccc(NC(=O)NC2CCCc3ccccc32)cc1 (centres undefined)	5.8	6.5*	nt	nt	-1.9	-2.7	102.6	-0.2	109.4	-0.1
CCOC(=O)c1ccc(CSc2nnc(N)s2)cc1	-4.8	1.8*	i	-18.9	-4.5	6.0	103.4	-0.5	112.4	0.0
CN(C)CCNC(=O)c1cccc2nc3cccc(F)c3nc12	-15.2	nt	nt	91.5	nt	-9.8	nt	nt	nt	nt
Cc1ccc(C)c(OCc2cc(C(=O)N3CCNC(=O)C3)no2)c1	2.6	-0.2	nt	nt	0.4	0.7	103.1	-0.6	89.7	0.0
